Holding throughout (test): NCI-60 one-dose screen, 48 h (100 = growth as untreated, 0 = no growth, -100 = all killed)
Common to all, as to settings: 10 µM unless noted

Test [1] has as its system EKVX NSCLC.
Test [2] relates to SN12C renal.
The test system of test [3] is UO-31 renal.
The test system of test [4] is TK-10 renal.
The test system of test [5] is ACHN renal.
In test [6] the test system is CAKI-1 renal.
The test system of test [7] is CCRF-CEM leukemia.
Test [8] relates to SR leukemia.
Test [9] concerns RPMI-8226 leukemia.
In test [10] the test system is OVCAR-8 ovarian.
The subject of test [11] is OVCAR-5 ovarian.
The subject of test [12] is SK-OV-3 ovarian.
Test [13] concerns IGROV1 ovarian.
For test [14], the system named is OVCAR-3 ovarian.
Test [15] has as its system HS 578T breast.
The subject of test [16] is NCI/ADR-RES ovarian.
Test [17] deals with T-47D breast.
For test [18], the system named is OVCAR-4 ovarian.
Test [19] has as its system MOLT-4 leukemia.

Compounds without any hit were thinned out: in the full panel of roughly 83,000, 20% have a hit.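 Method: cells in 96-well plates; compound added at one concentration; 48 h incubation; percent growth measured; values under 10 scored active.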 Unmarked numbers belong to inactive results. Calls of active or inactive are those of the source.

In PubChem BioAssay (NCI) one finds growth data, which are given here for 8 molecules.

On to `COC(=O)C1CN(S(=O)(=O)/N=C2\NC(=O)NC2=C(Cl)Cl)C1`, for which the growth in test [1] was 104%; in [2], 101%; in test [3], 88.7%; in [4], 139%; in [5], 106%; in [6], 101%. Also, the growth was 95.5% in [7]; 94.4% in test [8]; 85.2% in test [9]; 99.9% in test [10]; 116% in [11]; 113% in test [12]. Further, the growth was 109% in [13]; 116% in test [14]; 104% in [15]; 109% in test [16]; 81% in test [17].
As for `COc1cc(/C=C/C(=O)c2ccc(C(F)(F)F)cc2)ccc1Oc1nc(NCCO)nc(N2CCOCC2)n1`, the growth in test [1] is 93.7%; in test [2], 86.9%; in test [3], 70.5%; in test [4] it was 111%; in [5], 86.2%; in [6], 82.7%. Further, the growth in test [7] is 4.08% (active); in test [8], -8.21% (active); in test [9], -16.1% (active); in test [10], 95.9%; in [11], 101%; in test [18] it was 96%. For the same molecule, the growth is 101% in test [12]; 92.5% in [13]; 109% in test [14]; 82% in [15]; 96.7% in [16]; 83.5% in test [17].
In the case of `COc1ccc(C(=O)/C=C/c2ccc(OCc3ccc(C)cc3)c(OC)c2)cc1OC`, the growth in test [1] was 61.4%; in test [2] it was 75.9%; in [3], 58.6%; in [4], 117%; in [5] it was 75.8%; in [6], 61.4%. Besides, the growth in test [7] was 32.2%; in [8] it was 9.97% (active); in [9], 8.56% (active); in [10], 49.1%; in test [11], 95.4%; in test [18] it was 60.9%. The growth in test [12] is 100%; in test [13], 84%; in [14] it was 76.8%; in test [15] it was 91.4%; in test [16], 53.7%; in [17], 45.6%.
Turning to `COc1ccc(/C=C2\SC(=Nc3cc(C)on3)NC2=O)cc1`, the growth in test [1] was 89.7%; in test [2], 100%; in [3] it was 85.5%; in test [4], 106%; in test [5] it was 106%; in test [6] it was 96.6%. Further, the growth was 101% in test [7]; 100% in test [19]; 98.9% in test [8]; 98.2% in test [9]; 102% in test [10]; 97.6% in test [11]. Further, the growth is 109% in [18]; 113% in test [12]; 99.2% in test [13]; 116% in test [14]; 96.9% in test [15]; 98.6% in test [16]. Further, the growth in [17] is 104%.
Take `COC(=O)c1ccc(NC(=S)N2CCc3ccc([N+](=O)[O-])cc3C2)cc1O`: the growth in test [1] is 99.2%; in test [2] it was 99.8%; in test [3], 85.5%; in test [4], 137%; in [5], 95.4%; in test [6], 92.7%. The growth in [7] is 94.9%; in test [19] it was 91.7%; in [8], 95.5%; in test [9], 101%; in test [10], 101%; in [11] it was 103%. For the same molecule, the growth is 112% in test [18]; 98.4% in test [12]; 99% in [13]; 116% in test [14]; 102% in [15]; 107% in test [16]. The growth in test [17] was 103%.
Regarding `C=CCn1c(SCC(=O)c2ccccc2)nnc1-c1c[nH]c2ccccc12`, the growth in test [1] was 95.8%; in test [2] it was 92.7%; in test [3], 65.7%; in test [4] it was 144%; in test [5], 93.8%; in test [6], 83.1%. For the same molecule, the growth in test [7] was 91.2%; in test [19], 92.8%; in test [8], 76.5%; in test [9], 86.6%; in test [10], 95.4%; in test [11], 103%. The growth was 97.5% in test [18]; 120% in test [12]; 88.4% in [13]; 115% in test [14]; 97.4% in test [16]; 95% in [17].
For `Cc1cc2nc3c4cc(Cl)ccc4n(CC(=O)NCCN(C)C)c3nc2cc1C`, the growth in [1] was 73.8%; in [2] it was 79.8%; in test [3], -83.6% (active); in [4], 161%; in [5], -47.4% (active); in [6], 53.9%. Moreover, the growth is -14.5% (active) in test [7]; -38% (active) in test [8]; -27.3% (active) in test [9]; 55.9% in test [10]; -16.7% (active) in test [11]; 95.7% in test [18]. In addition, the growth in test [12] is 106%; in test [13] it was 56.2%; in test [14], 96.7%; in test [15], 71.9%; in [16], 55.4%; in test [17], 82%.
For `Nc1c(C(=O)Nc2ccc(C(F)(F)F)cc2)sc2nc(-c3cnccn3)cc(-c3cccs3)c12`, the growth in test [1] was 76.1%; in test [2], 94.9%; in [3], 59.5%; in test [4], 174%; in [5] it was 43.3%; in test [6], 16.2%. Besides, the growth was 84.7% in [7]; 75.7% in test [19]; 66.3% in test [8]; 72.2% in test [9]; 66.7% in test [10]; 102% in [11]. Besides, the growth in test [18] is 63.5%; in test [12], 88.1%; in test [13], 83.9%; in [14], 96%; in test [15], 70.3%; in [16], 78.2%. The growth in [17] was 90.3%.
